According to PubChem BioAssay:

Assay: optical density shifts of acrAB sulA E. coli – strain DRC41, OD650, 48 h, E. coli filamentation inducer project, primary screen (AID 1152);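 further: E. coli MC1000 strain DRC41 lacking acrAB efflux pump and sulA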
Details: higher = more signal, called active from +8 up or from −8 down

z-score, inactive:
O=C1C[C@]2(c3ccc([N+](=O)[O-])cc3)C(=O)N(Cc3ccccc3)c3cc(CO)ccc3[C@H]2N1CC12CC3CC(CC(C3)C1)C2 -0.06
Cc1c(NC(=O)/C(C#N)=C/C=C/c2ccc(N(C)C)cc2)c(=O)n(-c2ccccc2)n1C 0.504
COCCOC(=O)N1C(=O)[C@@]2(c3ccccc31)[C@H](c1ccc(OCCO)cc1)N1[C@H](c3ccccc3)[C@H](c3ccccc3)OC(=O)[C@H]1[C@@H]2C(=O)Nc1nc2ccccc2s1 0.269
COCCCNC(=O)[C@@]1(Sc2ccc(C)cc2)CC(=O)N(Cc2cc(C(F)(F)F)cc(C(F)(F)F)c2)[C@@H]1c1ccc(CO)cc1 0.154
CCCC[C@@H]1C[C@H]1[C@@H](NC(=O)c1ccccc1)c1ccc(Cl)cc1 -2.41
CC(C)C(CO)N1C(=O)[C@]2(C)C3C(=O)OCCC/C=C\[C@H]3OC23C=CCN(c2ccc(Cl)cc2)C(=O)[C@@H]13 (stereo not given in full) -0.785
COC(=O)[C@@]1(Cc2ccc(OC)cc2)[C@H]2c3cc(C(=O)N4CCCC4)n(CCc4cc5ccccc5[nH]4)c3C[C@H]2CN1C(=O)c1ccccc1 -1.31
CCCC[C@@H]1C[C@H]1[C@@H](NC(=O)c1cccnc1)c1ccc(-c2ccccc2)cc1 -2.22
[N-]=[N+]=Nc1ccccc1[C@@H]1OC(c2ccc(OCCCO)cc2)=N[C@]1(CCS(=O)(=O)c1ccccc1)C(=O)NCCN1CCOCC1 0.0992
C[C@@H](OCc1ccccc1)C1NC(=O)[C@@]23C(=O)N[C@@H](Cc4ccccc4)C2[C@H](C)[C@@]2(C)O[C@H]2C3/C=C/C/C=C\CNC(=O)CNC1=O (stereo not given in full) -0.824
